Measured values taken from PubChem BioAssay (NCATS).
Where “and” joins values, the source holds several entries; their conditions need not be identical. Identical values can stand only once. Results filed as inconclusive are left out. Where a call stands in place of a potency, no number is given. Values without a mark were called inactive. Calls of active or inactive are those of the source. Unless noted, calls follow the shape of the dose curve; as a rule, active = well fitted curve in the direction sought with a large enough effect; inconclusive = small, poorly fitted or top-dose-only effect, or another doubt; inactive = no such curve, though single readings can be large; an effect the other way counts as inactive or inconclusive.

Experiments:
[1] = molecular target: Cellular tumor antigen p53 (Homo sapiens) (UniProt P04637); assay: Primary qHTS for small molecule compounds that upregulate eGFP-tagged delta133p53alpha (in N-terminal) cells. (AID 2060322); details: NCI-H358 eGFP-delta133p53alpha fluorescence, 24 h; activation: stronger effect = higher value;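 also: cells pre-induced with doxycycline then dosed without doxycycline; series mostly up to about 56 µM; nearly all actives have a fitted effect of over 75% in size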
Outline: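 NCI-H358 cells pre-induced 24 h with 10 ng/ml doxycycline for eGFP-delta133p53alpha, plated dox-free and exposed 24 h at 37C to titrated compounds. Fixed, Hoechst-stained; gated GFP peak intensity by laser scanning cytometry, normalized to DMSO (0%) and 57.5 uM 5-azacytidine (100%).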

[2] = molecular target: Cellular tumor antigen p53 (Homo sapiens) (UniProt P04637); assay: Primary qHTS for small molecule compounds that upregulate eGFP-tagged delta133p53alpha (in C-terminal) cells. (AID 2060324)
Outline: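 Doxycycline (100 ng/ml, 24 h) first induced the eGFP fusion in NCI-H358 C-terminal-tag cells. Washed-out cells then received titrated compounds for 24 h at 37 °C before paraformaldehyde fixation, Hoechst staining and cytometric GFP quantification.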

[3] = molecular target: Aldehyde dehydrogenase, mitochondrial (Homo sapiens) (UniProt P05091); assay: qHTS for Inhibitors of the Aldehyde Dehydrogenase Family (ALDH2) Validation screens (AID 2061302; active = well fitted inhibition curve with a large enough effect; title and protocol of this record describe different tests; also: potency is read from the fitted curve at half-maximal effect)
[4] = molecular target: Aldehyde dehydrogenase, mitochondrial (Homo sapiens) (UniProt P05091); assay: qHTS for Inhibitors of the Aldehyde Dehydrogenase Family (ALDH2) Primary screen (AID 2061308); also: nearly all actives have a fitted effect of over 55% in size
[5] = molecular target: Retinaldehyde dehydrogenase 3 (Homo sapiens) (UniProt P47895); assay: qHTS for Inhibitors of the Aldehyde Dehydrogenase Family (ALDH1A3) Validation screen (AID 2061312); also: nearly all actives have a fitted effect of over 45% in size
[6] = molecular target: Retinaldehyde dehydrogenase 3 (Homo sapiens) (UniProt P47895); assay: qHTS for Inhibitors of the Aldehyde Dehydrogenase Family (ALDH1A3) Primary screen (AID 2061315)
[7] = molecular target: Aldehyde dehydrogenase, mitochondrial (Homo sapiens) (UniProt P05091); assay: qHTS for Inhibitors of the Aldehyde Dehydrogenase Family (ALDH2) Confirmatory screens (AID 2061303; active = well fitted inhibition curve with a large enough effect; title and protocol of this record describe different tests; also: nearly all actives have a fitted effect of over 45% in size; also: potency is read from the fitted curve at half-maximal effect)
[8] = molecular target: Retinaldehyde dehydrogenase 3 (Homo sapiens) (UniProt P47895); assay: qHTS for Inhibitors of the Aldehyde Dehydrogenase Family (ALDH1A3) Confirmatory screens (AID 2061311); also: nearly all actives have a fitted effect of over 60% in size; also: potency is read from the fitted curve at half-maximal effect
[9] = molecular target: Aldehyde dehydrogenase 1A1 (Homo sapiens) (UniProt P00352); assay: qHTS for Inhibitors of the Aldehyde Dehydrogenase Family (ALDH1A1) Confirmatory screens (AID 2061316); also: nearly all actives have a fitted effect of over 65% in size; also: potency is read from the fitted curve at half-maximal effect
[10] = BET inhibitor-based combinations targeting novel dependencies in MECOM-rearranged (r) AML: UCSD-AML1 cell line (AID 2202235); also: series mostly up to about 46 µM; nearly all actives have a fitted effect of over 40% in size
Outline: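 Activity is given as area under the curve and as Z-AUC, mean-centred within each cell line. It comes from 11-point dose curves normalized to DMSO and empty wells. CellTiter-Glo luminescence was read after 48 hr drug exposure of 500 cells/well.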

[11] = qHTS for Inhibitors of the Aldehyde Dehydrogenase Family (ALDH1A2, ALDH1A3, ALDH2, ALDH3A1) (AID 2061307); also: nearly all actives have a fitted effect of over 50% in size; as to potency: test system not described further here; potency is read from the fitted curve at half-maximal effect
[12] = molecular target: Retinal dehydrogenase 2 (Homo sapiens) (UniProt O94788); assay: qHTS for Inhibitors of the Aldehyde Dehydrogenase Family (ALDH1A2) Confirmation screens (AID 2061314); also: nearly all actives have a fitted effect of over 65% in size; also: potency is read from the fitted curve at half-maximal effect

Sequence of Cellular tumor antigen p53 (Homo sapiens) (P04637 whole entry, looked up, the tested form may be a part): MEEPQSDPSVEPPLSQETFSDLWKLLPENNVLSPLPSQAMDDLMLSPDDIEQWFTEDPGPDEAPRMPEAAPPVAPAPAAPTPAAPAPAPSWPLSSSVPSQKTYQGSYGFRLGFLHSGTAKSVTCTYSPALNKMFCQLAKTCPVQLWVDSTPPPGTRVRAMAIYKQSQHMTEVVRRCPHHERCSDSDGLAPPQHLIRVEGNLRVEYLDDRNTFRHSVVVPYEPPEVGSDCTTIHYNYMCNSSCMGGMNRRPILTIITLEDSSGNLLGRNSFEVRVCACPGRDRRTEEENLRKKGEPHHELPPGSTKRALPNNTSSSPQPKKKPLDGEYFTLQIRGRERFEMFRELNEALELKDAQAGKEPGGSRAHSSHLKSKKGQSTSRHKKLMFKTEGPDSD

With `CCN(CC)CCCCNc1ncc2cc(-c3c(Cl)cccc3Cl)c(NC(=O)NC(C)(C)C)nc2n1` the activation [1] was -67.6% and 10%, the Potency [2] was “inactive” and the Potency [3] was “inactive”. For the same compound, the Potency [4] was “inactive”, the Potency [5] was “inactive” and the Potency [6] was “inactive”.
For `CC(C)NCC(O)COc1cccc2[nH]ccc12` (stereo not given), the activation [1] was -9.6% and -5.67% and -6.98%, the Potency [2] was “inactive” and the Potency [3] was “inactive”. For the same compound, the Potency [4] was “inactive”, the Potency [5] was “inactive” and the Potency [6] was “inactive”.
In the case of `Cc1cn[nH]c1`, the activation [1] is reported as 25.4% and 16.2% and -25.1%, the Potency [2] is reported as “inactive” and the Potency [3] is reported as “inactive”. For the same compound, the Potency [7] was “inactive”, the Potency [8] was “inactive” and the Potency [9] was “inactive”. For the same compound, the Potency [10] was “inactive”.
In the case of `CNC(=O)Oc1ccc2c(c1)[C@]1(C)CCN(C)[C@@H]1N2C`, the activation [1] is reported as -31.1% and -29.5% and 2.6%, the Potency [2] is reported as “inactive” and the Potency [3] is reported as “inactive”. For the same compound, the Potency [11] was 8960 nM (active) and the Potency [5] was “inactive”.
For `Oc1ccc(Cn2cc[nH]c2=S)cc1`, the activation [1] was -47.8%, the Potency [2] was “inactive” and the Potency [3] was “inactive”. For the same compound, the Potency [7] was “inactive” and the Potency [12] was “inactive”.
With `O=Nc1ccc2oc(=O)ccc2c1` the activation [1] was -33.9%, the Potency [2] was “inactive” and the Potency [3] was 1120 nM (active). For the same compound, the Potency [7] was 1270 nM (active), the Potency [8] was 283 nM (active) and the Potency [9] was 283 nM (active).
With `CN(C)C(=O)/N=N/C(=O)N(C)C` the activation [1] was -3.88%, the Potency [2] was “inactive” and the Potency [3] was “inactive”. For the same compound, the Potency [11] was “inactive” and the Potency [12] was 12700 nM (active).
For `CN1CCC[C@@H]1Cc1c[nH]c2ccc(CCS(=O)(=O)c3ccccc3)cc12`, the activation [1] was 8.47% and -10.4% and 2.33%, the Potency [2] was “inactive” and the Potency [3] was “inactive”. The Potency [4] was “inactive” and the Potency [5] was “inactive”.
